In the library only some 27% were active in any assay of this set; here they are far more common.
CYP2C19 act – increases human CYP2C19 enzyme activity; P33261; recombinant CYP2C19, luciferin-H EGE luminescence; stronger effect = higher value; 0 = fully inhibited enzyme, 1 = untreated enzyme; activation factor at 5 µM; 96,000 tested, under 10 active;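 active = activation factor of at least 2 at 5 µM in the primary screen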
CYP2C9 act – increases human cytochrome P450 2C9 activity; recombinant CYP2C9, luciferin-H conversion, luminescence; stronger effect = higher value; factor 1 = untreated enzyme, 0 = blocked; activation factor at 5 µM; 1.4% of 96,000 active; AID 1024;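 active = activation factor of 2 or more for CYP2C9 at a 5 µM dose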
Cav32 inh – inhibitors of human Cav3.2 T-type calcium channel; Cav3.2-expressing cells, Fluo-4 calcium fluorescence FDSS; stronger effect = lower value; 4% of 100,000 active; AID 449739; B-score at 10 µM; O95180;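 active = single-dose well whose peak fluorescence ratio is a statistical outlier from its plate by either plate-standardised score or position-corrected B-score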
CYP2C19 inh – inhibitors of human CYP2C19 | CYP2C19 Supersomes, luciferin-H EGE luminescence, 30 min | inhibition, % at 5 µM | 21% of 96,000 active;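 active = CYP2C19 inhibition above a set limit at 5 µM in the primary screen, cut at about 50% in these data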
CYP2C9 inh – inhibitors of human CYP2C9; 20% of 96,000 active; AID 777; CYP2C9 Supersomes, luciferin-H conversion, luminescence; P11712; inhibition, % at 5 µM;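 active = blocking of liver enzyme CYP2C9 beyond about 50% at 5 µM, limit read from the data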
A number is an active result; n = inactive; x = not tested or not shown.

SMILES | CYP2C19 act | CYP2C9 act | Cav32 inh | CYP2C19 inh | CYP2C9 inh
O=C(CNC(=O)/C(=C\c1ccc(F)cc1)NC(=O)c1ccccc1)OCc1ccccc1 | n | n | n | 71 | n
CCOC(=O)c1sc(NC(=O)c2ccc(S(=O)(=O)N3CCOCC3)cc2)cc1C | n | n | n | n | n
CCC(=O)N/C=C/n1cnc2cc(C(F)(F)F)ccc21 | n | n | n | 80 | n
O=C1NC(c2ccccc2)C(C(=O)c2cccs2)=C1O (stereo unspecified) | n | n | n | n | n
O=C(O)c1cc(S(=O)(=O)N2CCOCC2)c(Sc2ccccn2)cc1Sc1ccccn1 | n | n | n | n | n
O=c1oc2c3c4c(cc2c2c1CCC2)OCCN4CCC3 | n | n | n | n | n
CSc1nc2ccc(S(=O)(=O)Nc3c(C)n(C)n(-c4ccccc4)c3=O)cc2s1 | n | n | n | n | n
Cn1c(=O)c2c(nc(OCC3COC(C)(C)O3)n2Cc2ccccc2F)n(C)c1=O (stereo unspecified) | n | n | n | n | n
O=C(CSc1ncn[nH]1)N1CCN(S(=O)(=O)c2ccc(Cl)cc2)CC1 | n | n | n | n | n
CN(C)S(=O)(=O)c1cccc(C(=O)NCc2ccco2)c1 | n | n | n | n | n
O=C(O)CCSc1nc(C(F)(F)F)cc(=O)n1-c1ccccc1 | n | n | n | n | n
COc1c(-c2ccc(O)c(O)c2)oc2cc(O)cc(O)c2c1=O | x | x | n | x | x
COc1ccc(OC)c(C2CC(=O)c3c([nH]c(C(=O)OC(C)C)c3C)C2)c1 (stereo unspecified) | n | n | n | n | 58
O=C(CNS(=O)(=O)c1ccc2ccccc2c1)OCC(=O)c1ccc(Br)s1 | n | 2.3 | n | n | n
COc1ccc(/C(O)=C2\C(=O)C(=O)N(CCCN(C)C)C2c2ccccc2F)cc1Cl (stereo unspecified) | n | n | x | n | n
COc1ccc(N2C(=O)C(Cl)=C(N3CCN(Cc4ccccc4)CC3)C2=O)cc1 | n | n | n | n | n
Cc1ccc(S(=O)(=O)NCCc2ccccc2)cc1 | n | n | n | 96 | 65
CNc1nnc(-c2ccncc2)s1 | n | n | n | n | n
Cc1c(NS(=O)(=O)c2ccc(Br)s2)c(=O)n(-c2ccccc2)n1C | n | n | x | n | 54
CN(c1ccc(OCC(=O)Nc2ccc3[nH]c(=O)[nH]c3c2)cc1)S(=O)(=O)c1ccc(Cl)cc1 | n | n | n | n | 62
OC(c1ccccc1)c1nc2ccccc2s1 (stereo unspecified) | n | n | n | 65 | n
O=c1c([N+](=O)[O-])cc(C(F)(F)F)cn1Cc1c(Cl)cccc1Cl | n | n | x | n | n
O=C(CSc1ncn[nH]1)Nc1ccccc1C(=O)O | n | n | n | n | n
CCOc1ccc(C(=O)CN2CCN(S(=O)(=O)c3ccc(OC)cc3)CC2)cc1 | n | n | n | 77 | n
O=S(Cc1ccccc1)CC(O)(c1ccc(Cl)cc1)c1ccc(Cl)cc1 (stereo unspecified) | n | n | n | 85 | n
SMILES | CYP2C19 act | CYP2C9 act | Cav32 inh | CYP2C19 inh | CYP2C9 inh
Cc1cc(-c2ccco2)c(C#N)c2nc3ccccc3n12 | n | n | n | n | n
COc1cc(NC(=O)CSc2ccc3c(c2)OCCO3)cc(OC)c1OC | n | n | x | n | n
O=S(=O)(NC1CCCC1)c1ccc(S(=O)(=O)NC2CCCC2)cc1 | n | n | n | 98 | 86
CCOc1ccc(C2=CS/C(=C(\C#N)c3nnc4n3CCCCC4)N2CC)cc1 | n | n | n | 54 | n
COc1ccccc1CNCC(O)(c1ccc(Cl)cc1)c1ccc(Cl)cc1 | n | n | -4.5 | n | n
CCc1ccc(Nc2ncc3c(n2)CC(c2ccc(OC)cc2)CC3=O)cc1 (stereo unspecified) | n | n | n | n | 79.3
Cc1ccc(NC(=O)c2noc3c2CCc2ccccc2-3)cc1 | n | n | n | n | n
O=S(=O)(Nc1ccc(-n2cccc2)cc1)c1ccc(Cl)cc1Cl | n | n | n | 100 | 100
CC1(C)CC(=O)C(C=NCC2CCN(C(=O)Nc3ccc(Cl)c(Cl)c3)CC2)=C(O)C1 | n | n | -3.3 | n | n
CCOC(=O)NC(CC(=O)O)c1ccc(OC)cc1 (stereo unspecified) | n | n | n | n | n
COc1cccc(OCc2nnc(SCC(=O)OCc3ccccc3)o2)c1 | n | n | n | 76 | 62
CCCCN(C)C(=O)C1CCN(Cc2ccc(OCc3ccccc3)cc2)CC1 | x | x | -3.62 | x | x
CSc1nnc2c3c4c(sc3c(=O)n(-c3ccccc3)n12)CC(C)(C)OC4 | n | n | n | n | n
N#CCC(CNc1ncc(C(F)(F)F)cc1Cl)OC(=O)c1ccc(Cl)cc1Cl (stereo unspecified) | n | n | n | n | 50
CC(/C=C/c1ccco1)=N/NC(=O)Cc1cccs1 | n | n | n | n | n
